Source: PubChem BioAssay
Sampled rows, rich in hits. Any-hit rate of the full collection: about 3.5%.
TEAD-YAP block – TEAD-YAP interaction inhibition, primary screen, TEAD-YAP interaction inhibitor project, luminescence, HEK-TIYL cells; AID 1259422, 2018; TEAD-Gal4/YAP UAS-luciferase luminescence; 1.4% of 640,000 active; inhibition, % at 9.12 µM; in the data active = inhibition above about 32%;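 note: 0% = median of test compound wells and 100% = reference inhibitor wells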
MITF inh – MITF inhibitors, primary screen, biochemical, AlphaScreen, human; Microphthalmia-associated transcription factor (Homo sapiens), O75030; AlphaScreen MITF homodimerization, bead proximity signal; inhibition, % at 2.6 µM; 0.91% of 650,000 active; in the data active = inhibition above about 50%;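 note: 0% = vehicle wells with protein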
GPR151 ag – activators of human GPR151, primary screen, cell-based, PathHunter beta-arrestin, luminescence; G-protein coupled receptor 151 (Homo sapiens), Q8TDV0; PathHunter beta-arrestin GPR151 cells; activation, % at 11.2 µM; 1% of 650,000 active; AID 1508602, 2020; in the data active = activation above about 4.9%;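 note: 0% = median of compound wells and 100% = cells with positive control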
Target sequence (Q8TDV0 whole entry, looked up): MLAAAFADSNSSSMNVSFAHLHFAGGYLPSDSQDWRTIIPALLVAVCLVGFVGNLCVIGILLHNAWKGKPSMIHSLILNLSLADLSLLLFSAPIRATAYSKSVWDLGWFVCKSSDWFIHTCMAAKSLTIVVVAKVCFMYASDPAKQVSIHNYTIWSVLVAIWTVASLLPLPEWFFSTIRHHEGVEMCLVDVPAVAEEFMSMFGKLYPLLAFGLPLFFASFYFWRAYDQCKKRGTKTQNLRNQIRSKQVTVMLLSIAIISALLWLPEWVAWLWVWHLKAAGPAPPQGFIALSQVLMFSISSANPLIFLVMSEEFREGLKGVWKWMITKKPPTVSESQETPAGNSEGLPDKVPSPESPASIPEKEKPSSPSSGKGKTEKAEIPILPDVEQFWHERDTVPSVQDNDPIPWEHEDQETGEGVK
FBW7 activator – FBW7 E3 ligase activators, primary screen, biochemical, AlphaScreen, human | F-box/WD repeat-containing protein 7 (Homo sapiens), Q969H0 | AlphaScreen FBW7–phospho-cyclin E peptide binding, activator screen | normalized activity (activation), % at 26.1 µM | 0.13% of 650,000 active | AID 1259310, 2017; in the data active = normalized activity above about 1.9%;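 note: purified mutant Fbw7 with reduced substrate affinity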
GPR151 conf act – GPR151 activators, triplicate retest, confirmation, cell-based, PathHunter beta-arrestin, luminescence; shares compounds with GPR151 ag; GPR151 PathHunter beta-arrestin cells, 90 min; % of EA-reagent control over plate median; AID 1508609, 2020; activation, % at 11.2 µM; 6,700 tested, under 10 active;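 active = mean percent activation across replicates above the confirmation screen cutoff of 4.91%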
GPR119 ag – GPR119 activators in beta-arrestin cells, counter-screen for GPR151 activator project, cell-based, PathHunter beta-arrestin, luminescence, triplicate. shares compounds with GPR151 ag. 90 min; 0 = compound-well median, 100 = enzyme-acceptor control. activation, % at 11.2 µM. 0.3% of 6,700 active;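 active = mean percent activation in the counterscreen above 29.09%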;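 note: counterscreen on off-target GPR119 to flag nonselective hits from the GPR151 activator screen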
* marks the source's active call; other numbers are inactive results; · = no result given; ! = not active in a repeat.

SMILES | TEAD-YAP block | MITF inh | GPR151 ag | FBW7 activator | GPR151 conf act | GPR119 ag
COc1ccc(CCNc2ccnc(-c3ccc(C(=O)NC4CC4)cc3)n2)cc1 | 33* | 10 | 5.5* | 0 | 0 | -5
O=C(CCc1nnc(C2(c3ccc(Cl)cc3)CCC2)o1)NCc1ccccn1 | 8 | 13 | 5.1* | 0 | 0 | -6
Cc1cccc(NC(=O)CC(C)S(=O)(=O)c2ccc3c(c2)SCC(=O)N3)c1C (stereo unspecified) | 1 | -2 | 5.8* | 0 | 0 | -1
Cc1ccc(NC(=O)Cn2cnc3sc(C(=O)Nc4ccccc4)c(C)c3c2=O)cc1 | 11 | 6 | 8.9* | 1 | 0 | 2
COc1ccc(N2CCN(c3ncnc4sc(C(=O)Nc5cccc(OC)c5)c(C)c34)CC2)cc1 | 0 | 12 | 1 | 0 | · | ·
CCCCC1CN(CCC(=O)NCc2c(C)nn(CC)c2C)Cc2ccccc2O1 (stereo unspecified) | 6 | 7 | 7.5* | 0 | 2 | 11
COc1ccc([N+](=O)[O-])cc1NC(=O)Cn1ncc2c1-c1ccccc1OC2 | 3 | 21 | 0 | 0 | · | ·
Cc1ccc(OC(=O)Nc2cccc3c(NC(=O)Oc4ccc(C)c(C)c4)cccc23)cc1C | -4 | 11 | 0 | 0 | · | ·
CCOc1ccc(NC2SC(=O)NC2=O)cc1 (stereo unspecified) | 9 | -2 | 5.0* | 0 | -1 | -9
O=C(Nc1ccc(Br)cc1F)NC1CCCCC1 | -45 | -4 | 6.6* | 0 | 1 | 0
c1cnc(N2CCN(Cc3c[nH]c4ccccc34)CC2)nc1 | 4 | 10 | 0 | 0 | · | ·
Nc1c(C(=O)NC2CCCCC2)sc(=S)n1-c1ccccc1 | -22 | -7 | 0 | 0 | · | ·
CCN(CC)C(=O)C(C)O/N=C/c1ccccc1O (stereo unspecified) | 10 | 16 | 0 | 0 | · | ·
CCOC(=O)c1c(NC(=O)CCSc2nnc3ccccn23)sc2c1CCCC2 | 0 | 10 | 1 | 0 | · | ·
O=C(Cc1cccnc1)N[C@H](Cc1ccc(Cl)cc1)c1nc2ccc(-c3cn[nH]c3)cc2c(=O)[nH]1 | 9 | 4 | 5.5* | 0 | 1 | 12
Cc1nc2sc(C(=O)c3ccc(Br)cc3)c(N)c2c(C)c1CC(=O)c1ccccc1 | -1 | -2 | 7.0* | 0 | 0 | -11
COc1ccc(S(=O)(=O)Cc2ccccc2)cc1N | -10 | 2 | 1 | 0 | · | ·
Cc1cc(C(=O)Nc2ccccc2C(F)(F)F)on1 | -6 | 7 | 5.3* | 0 | 1 | 4
CCc1cc2c(cc3c(=O)n(CC(=O)NCc4ccccc4Br)ncn32)s1 | 6 | -8 | 6.4* | 0 | 3 | 11
C(=N\Nc1ccccc1)/c1ccc2c(c1)OCCO2 | -11 | 6 | 5.3* | 0 | -1 | -3
COCCn1c(C)nnc1SCc1ccccc1C#N | 1 | 12 | 1 | 0 | · | ·
CC(=O)c1ccc(-c2ccc(/C=C(\C#N)C(N)=S)o2)cc1 | 0 | -12 | 0 | 0 | · | ·
O=[N+]([O-])c1ccccc1OCCOc1cccc2cccnc12 | -34 | 0 | 0 | 0 | · | ·
S=C(NCCCn1ccnc1)Nc1ccc(Br)cc1 | -5 | 8 | 5.1* | 0 | -1 | -8
CCOC(=O)/C(C#N)=C(\C)c1ccccc1 | -5 | 7 | 7.0* | 0 | 2 | 8
SMILES | TEAD-YAP block | MITF inh | GPR151 ag | FBW7 activator | GPR151 conf act | GPR119 ag
C=CCc1ccccc1OCCOc1ccc([N+](=O)[O-])cc1/C=N/NC(N)=O | -1 | -4 | 6.2* | 0 | 0 | -7
O=C(CCCn1c(=S)[nH]c2ccccc2c1=O)Nc1cccc2c1CCCC2 | -5 | 1 | 5.5* | 0 | 0 | 12
COc1cc(NC(=O)c2cccc(-c3cccc(C(C)=O)c3)c2)cc(OC)c1OC | 30 | -2 | 3 | 0 | · | ·
CCOc1ccc(C2C(C#N)=C(N)OC3=C2C(=O)CC(C)(C)C3)cc1 (stereo unspecified) | 0 | -5 | 8.0* | 0 | 0 | -10
O=C(Cn1nnc(-c2ccc(S(=O)(=O)N3CCCC3)cc2)n1)NCC1CCCO1 (stereo unspecified) | 2 | 0 | 2 | 0 | · | ·
N#CCSc1nc2ccccc2c(=O)n1Cc1ccc2c(c1)OCO2 | -1 | 3 | 5.1* | 0 | 0 | -1
COc1ccc(CNC(=O)CSc2nnc3sc4ccccc4n23)cc1C(=O)O | 4 | 5 | 5.5* | 0 | 0 | 4
O=C(CSCCc1ccccn1)Nc1ccccc1Cl | -13 | 2 | 8.0* | 0 | 0 | 0
COc1ccc(/C=C2/c3ccccc3-c3cc4c(C)cc(C)nc4cc32)cc1OC | -9 | 4 | 5.8* | 0 | 1 | 1
c1ccc2c(N3CCCCCC3)nc(CN3CCCC3c3nccs3)nc2c1 (stereo unspecified) | -2 | -1 | 5.0* | 0 | 0 | -4
Cc1ccc(C(=O)NN=C2CCN(C)CC2)cc1 | -10 | -20 | 0 | 0 | · | ·
COC(=O)c1c(NC(=O)C(F)(F)F)sc(Cc2ccccc2)c1C | 5 | -7 | 1 | 0 | · | ·
O=C(NCc1ccncc1)c1nnc2n(c1=O)CCN2c1ccccc1 | 1 | -6 | 2 | 0 | · | ·
CC(CC(=O)NCCc1ccccc1)CC1=NS(=O)(=O)c2ccccc2N1 (stereo unspecified) | 2 | 5 | -1 | 0 | · | ·
CC(C)C(=O)Nc1ccc(S(=O)(=O)NCC2(c3ccccc3)CCOCC2)cc1 | -7 | 0 | 5.2* | 0 | 0 | -5
COc1ccccc1C(=O)N1CCN(Cc2ccc3c(c2)OCO3)CC1 | 2 | -5 | 2 | 0 | · | ·
S=C1NC2=C(C(c3ccc(Br)cc3)N1)N1CCC2CC1 (stereo unspecified) | 4 | 15 | 5.7* | 0 | -1 | -9
Cn1c(=O)c(C(=O)Nc2nnc(S(N)(=O)=O)s2)c(O)c2ccccc21 | -5 | -11 | -1 | 0 | · | ·
COc1ccc(CNc2ncnc3c2cnn3-c2cccc(C)c2)cc1 | -12 | 5 | 5.2* | 0 | 0 | -5
O=C(COc1ccc(F)cc1)Nc1cccc(C(=O)O)c1 | -10 | 6 | 6.5* | 0 | 1 | 18
